Assay outcomes as filed in PubChem.
Pol kappa inh = blocks human DNA polymerase kappa activity; Q9UBT6; purified Pol kappa, fluorescent DNA synthesis assay, 10 min; Potency, µM (titrated, usually from 107 µM), usual class: inhibitors; actives 0.53% (n = 400,000); AID 588579
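Enzyme at 10 nM met test compounds for 15 min at room temperature. Substrate addition (50 nM final) began the reaction, which was monitored by fluorescence at 0 and 10 min.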
POLB inh = inhibitors of human DNA polymerase beta; actives 1.3% (n = 340,000); P06746; Potency, µM (top dose mostly 114 µM), most hits filed as inhibitors; Pol beta primer extension/strand displacement, fluorescence kinetic
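Enzyme-only controls used 10 nM Pol beta; buffer lacking enzyme served as negative control. Compound preincubated 15 min, then 50 nM substrate added; 0 and 10 min reads at room temperature.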
Pol eta inh = blocks human DNA polymerase eta activity; Q9Y253; actives 1.2% (n = 390,000); AID 588591; recombinant Pol eta, fluorescent DNA replication assay; Potency, µM (doses to about 114 µM), hits mostly inhibitors
Target sequence (Q9Y253 whole entry, looked up): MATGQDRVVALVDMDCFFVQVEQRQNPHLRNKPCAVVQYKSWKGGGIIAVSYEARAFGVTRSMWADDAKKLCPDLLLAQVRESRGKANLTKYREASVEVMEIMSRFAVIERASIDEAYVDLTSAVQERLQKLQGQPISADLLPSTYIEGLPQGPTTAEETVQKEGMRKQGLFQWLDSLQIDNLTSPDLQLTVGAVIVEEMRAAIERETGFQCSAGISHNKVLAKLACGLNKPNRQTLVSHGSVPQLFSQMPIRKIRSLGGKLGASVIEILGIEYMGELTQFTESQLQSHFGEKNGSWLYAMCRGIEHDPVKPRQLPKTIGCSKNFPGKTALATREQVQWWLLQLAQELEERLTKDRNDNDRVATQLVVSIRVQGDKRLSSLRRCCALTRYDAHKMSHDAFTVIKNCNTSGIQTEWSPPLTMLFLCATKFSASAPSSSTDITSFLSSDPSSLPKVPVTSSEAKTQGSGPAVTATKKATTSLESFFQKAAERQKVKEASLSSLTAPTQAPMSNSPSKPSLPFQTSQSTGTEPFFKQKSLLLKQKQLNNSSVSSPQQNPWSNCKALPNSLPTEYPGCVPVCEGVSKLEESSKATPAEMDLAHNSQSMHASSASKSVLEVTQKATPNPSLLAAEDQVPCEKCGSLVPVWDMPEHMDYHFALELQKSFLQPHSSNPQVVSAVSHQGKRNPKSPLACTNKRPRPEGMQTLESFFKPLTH
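Pol eta (10 nM) was preincubated with compounds for 15 min at room temperature, after which fluorescent replication substrate (50 nM final) was added to start the reaction. Fluorescence was read kinetically at 0 and 10 min.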
Pol iota inh = DNA polymerase iota (human) inhibition; Q9UNA4; Pol iota fluorescent replication assay, 10 min; Potency, µM (highest dose often 115 µM), hits mostly inhibitors; actives 1% (n = 390,000); AID 588590
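Fluorescent replication assay read twice, at 0 min and 10 min after adding 50 nM (final) substrate. Enzyme (10 nM) and compounds were first incubated 15 min at room temperature; enzyme-free buffer wells were negative controls.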
FEN1 inh = blocks human flap endonuclease 1. P39748. Recombinant FEN1 flap cleavage, fluorescence, 15 min. Potency, µM (doses to about 114 µM), hits mostly inhibitors. actives 0.35% (n = 390,000); also: nearly all actives have a fitted effect of over 65% in size
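FEN1 at 10 nM, compound pretreatment for 15 min (room temperature), 50 nM final substrate to initiate; endpoint reads at 0 and 15 min; DMSO-only plates used as vehicle background.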
TDP1 block = inhibitors of human tyrosyl-DNA phosphodiesterase TDP1 | Q9NUW8 | recombinant TDP1, AlphaScreen DNA substrate cleavage | Potency, µM (series often up to 130 µM), actives largely listed as inhibitors | actives 0.28% (n = 350,000); also: nearly all actives have a fitted effect of over 40% in size
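Recombinant E. coli-expressed Tdp1 (1 nM) preincubated with compound 15 min at RT, then 5'-biotin/3'-phosphotyrosine-FITC DNA substrate (15 nM) added for 5 min. AlphaScreen beads (10 ug/ml) added, 10 min RT; tyrosine-FITC cleavage read as signal loss.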
A number is an active result; ! = repeats disagree. This is a sample that favours compounds with a hit; in the whole collection about 2.4% have one here. Calls follow the shape of the dose curve; as a rule, active = well fitted curve in the direction sought with a large enough effect; inconclusive = small, poorly fitted or top-dose-only effect, or another doubt; inactive = no such curve, though single readings can be large; an effect the other way counts as inactive or inconclusive.

NCC(CC(=O)O)C1CCCCC1 (stereo not drawn) was read as Pol kappa inh inactive, POLB inh inactive, Pol eta inh inactive, Pol iota inh 100µM, FEN1 inh inactive and TDP1 block inactive.
CC[C@@]1(O)C(=O)OCc2c1cc1n(c2=O)Cc2cc3ccccc3nc2-1 was read as Pol kappa inh inactive, POLB inh inactive, Pol eta inh inactive, Pol iota inh inactive, FEN1 inh inactive and TDP1 block inactive.
`Cc1cc(C)cc(N2C(=O)/C(=C\c3ccc(N4CCN(C)CC4)o3)C(=O)NC2=S)c1` gave Pol kappa inh inactive, POLB inh inactive, Pol eta inh inactive, Pol iota inh 31.6µM, FEN1 inh inconclusive and TDP1 block inactive.
Screening Cn1c(SCc2nc3cc(C(=O)O)ccc3c(=O)[nH]2)nnc1C(F)(F)F returned Pol kappa inh inactive, POLB inh inactive, Pol eta inh inactive, Pol iota inh inactive, FEN1 inh inactive and TDP1 block inactive.
`CCC1(C)OC(c2ccccc2)=C/C(=C/C=C2C(=O)NC(=O)NC2=O)O1` (stereo not drawn) gave Pol kappa inh inactive, POLB inh inconclusive, Pol eta inh inactive, Pol iota inh 28.2µM, FEN1 inh inactive and TDP1 block inactive.
For Cc1cc(=O)n(-c2ccccc2Cl)[nH]1 the results were Pol kappa inh inactive, POLB inh inactive, Pol eta inh inactive, Pol iota inh 2.82µM, FEN1 inh inactive and TDP1 block inactive.
Screening CCOc1ccc2nc(N=Nc3c(O)[nH]c(=O)[nH]c3=O)sc2c1 returned Pol kappa inh inactive, POLB inh inactive, Pol eta inh inconclusive, Pol iota inh inactive, FEN1 inh inactive and TDP1 block 39.8µM.
Screening CCN1/C(=C\C=C\C2=[N+](CC)c3ccccc3C2(C)C)C(C)(C)c2ccccc21 returned Pol kappa inh 17.8µM, POLB inh 25.1µM, Pol eta inh inactive, FEN1 inh 44.7µM and TDP1 block inactive.
O=C(NCc1ccc2c(c1)CCN2C(=O)c1ccccc1)Nc1cccc(C(F)(F)F)c1 was read as Pol kappa inh inactive, POLB inh inactive, Pol eta inh inconclusive, Pol iota inh inactive, FEN1 inh inactive and TDP1 block inactive.
`N.N.N.N.N.N.N.N.N.N.N.N.N.N.O.O.[Ru+4].[Ru+5].[Ru+5]` gave Pol kappa inh 26.7µM.
`Cc1nc2sccc2c(=O)n1-c1ccccc1Cl` gave Pol kappa inh inactive, POLB inh inactive, Pol eta inh inactive, Pol iota inh inactive, FEN1 inh inactive and TDP1 block inactive.
For Cc1cccc(C(=O)Nc2nnc(SCC(=O)NCc3ccco3)s2)c1 the results were Pol kappa inh inactive, Pol eta inh inactive, Pol iota inh inactive and FEN1 inh inactive.
O=c1c(-c2ccccc2)c(O)c2ccccc2n1-c1ccccc1 was read as Pol kappa inh inactive, POLB inh inactive, Pol eta inh inactive, Pol iota inh inactive and FEN1 inh inactive.
O=C1NC(=O)N(Cc2ccco2)C(=O)/C1=C/c1ccc(-c2cccc([N+](=O)[O-])c2)o1 was read as Pol kappa inh 22.4µM, POLB inh 17.8µM, Pol eta inh 8.91µM, Pol iota inh 7.94µM and FEN1 inh inconclusive.
CN1CC[C@@]2(C)c3cc(O)ccc3N(C)C12 (stereo partly drawn) was read as Pol kappa inh inactive, POLB inh inactive, Pol eta inh inconclusive, Pol iota inh 28.2µM!, FEN1 inh inactive and TDP1 block inactive.
Screening CN1C[C@@H](CO)C=C2c3cccc4[nH]cc(c34)CC21 (stereo partly drawn) returned Pol kappa inh inactive, Pol iota inh inactive, FEN1 inh inactive and TDP1 block inactive.
CCC(CC)c1nnc(NC(=O)CC(C)c2ccccc2)s1 (stereo not drawn) was read as Pol kappa inh inactive, POLB inh inactive, Pol eta inh inactive, Pol iota inh inactive and FEN1 inh inactive.
Screening CC1CCN(C(=O)c2ncn(C)c2C(=O)N2CCC(C)CC2)CC1 returned Pol kappa inh inactive, Pol eta inh inactive, Pol iota inh inconclusive, FEN1 inh inactive and TDP1 block inactive.
Screening COc1nc(C)nc(Cl)c1NC1=NCCN1 returned Pol kappa inh inactive, POLB inh inactive, Pol eta inh inactive, Pol iota inh inactive, FEN1 inh inactive and TDP1 block inactive.
For CC[C@@]1(O)C(=O)OCc2c1cc1n(c2=O)Cc2cc3c(O)cccc3nc2-1 the results were Pol kappa inh 29.9µM and TDP1 block inconclusive.
Screening COc1ccc(C(=O)NCCn2cc(SC(C)c3ccccc3)c3ccccc32)cc1OC (stereo not drawn) returned Pol kappa inh inactive, POLB inh inactive, Pol eta inh inactive, Pol iota inh inactive, FEN1 inh inconclusive and TDP1 block inactive.
For C=CCN1C(=O)/C(=C/c2ccc(N3CCOCC3)o2)C(=O)NC1=S the results were Pol kappa inh inactive, POLB inh inconclusive, Pol eta inh inactive, Pol iota inh inconclusive, FEN1 inh inactive and TDP1 block inactive.
`CC(C)C1C(=O)N2CCCC2[C@]2(O)O[C@@](NC(=O)[C@@H]3C=C4c5cccc6[nH]cc(c56)C[C@H]4N(C)C3)(C(C)C)C(=O)N12` (stereo partly drawn) gave Pol kappa inh inconclusive and TDP1 block inactive.
Screening CC(C)[C@H]1C(=O)N2CCC[C@H]2[C@]2(O)O[C@](NC(=O)[C@@H]3C=C4c5cccc6[nH]cc(c56)C[C@H]4N(C)C3)(C(C)C)C(=O)N12 returned Pol kappa inh inactive, POLB inh inactive, Pol eta inh inactive, Pol iota inh 22.4µM, FEN1 inh inactive and TDP1 block inactive.
Screening Cc1c(C(=O)Nc2ccccc2Cl)oc2ccc(S(=O)(=O)N3CCCCC3)cc12 returned Pol kappa inh inactive, POLB inh inactive, Pol eta inh inactive, Pol iota inh inconclusive, FEN1 inh inactive and TDP1 block inactive.
Cc1cc(C=C2C(=O)N(C)C(=S)N(C)C2=O)c(C)n1-c1ccncc1 was read as Pol kappa inh inactive, POLB inh inconclusive, Pol eta inh 35.5µM, Pol iota inh inactive, FEN1 inh inconclusive and TDP1 block inactive.
COc1ccc(/C=C/C=C2C(=O)NC(=S)NC2=O)cc1 was read as Pol kappa inh inactive, Pol eta inh 25.1µM, Pol iota inh inconclusive and FEN1 inh inconclusive.
Screening CCCCC/C=C\C/C=C\C/C=C\C/C=C\CCCC(=O)O returned Pol kappa inh 12.6µM! and TDP1 block inactive.
Screening CC(N)C(O)c1ccc(O)c(O)c1 (stereo not drawn) returned Pol kappa inh 3.16µM! and TDP1 block inactive.
For CCC(CO)NC(=O)[C@@H]1C=C2c3cccc4[nH]cc(c34)C[C@H]2N(C)C1 (stereo partly drawn) the results were POLB inh inactive, Pol eta inh inconclusive, Pol iota inh 31.6µM and TDP1 block inactive.
